Shown are actives, neighbours in structure and some others; about 12% of the full set was active somewhere.
HP1b binding inh – HP1-beta chromodomain-methylated histone interaction inhibition; AlphaScreen HP1-beta / biotin-H3K9me3 peptide binding; Potency, µM (series often up to 114 µM), for the others: top-dose activity change, negative = inhibition, actives largely listed as inhibitors; hit rate 0.56% among 390,000; also: nearly all actives have a fitted effect of over 70% in size
Target sequence (P83916 whole entry, looked up): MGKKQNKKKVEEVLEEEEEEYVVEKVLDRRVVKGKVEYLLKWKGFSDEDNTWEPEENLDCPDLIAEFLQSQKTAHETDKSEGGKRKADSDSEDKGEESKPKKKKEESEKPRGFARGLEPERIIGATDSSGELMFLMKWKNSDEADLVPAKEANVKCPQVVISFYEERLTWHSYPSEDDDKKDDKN
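HP1-beta protein (50 nM final) preincubated 30 min at room temperature with biotinylated H3(1-18)K9me3 peptide (50 nM) in PBS pH 7.4, 0.01% Tween-20, then compound added for 30 min. AlphaScreen streptavidin donor/nickel chelate acceptor beads (10 ug/mL final), 30 min dark, luminescence read.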
Sfp PPTase inh – Sfp phosphopantetheinyl transferase inhibition; Q9F4F7; Biochemical Sfp PPTase activity, qHTS; Potency, µM, for inactives: largest response in the series, negative = inhibition, usual class: inhibitors; hit rate 3.5% among 310,000; AID 1490;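 also: the enzyme is Sfp with the accession as filed and its product quenches rhodamine fluorescence; 0% = enzyme reaction without inhibitor and -100% = no enzyme wells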
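After 15 min at room temperature with compound, 15 nM Sfp received 5 uM rhodamine-CoA plus 12.5 uM BHQ-2-ybbR (50 mM Hepes pH 7.6, 10 mM MgCl2). Rate came from the fluorescence difference over 30 min, ex 525/em 598 nm.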
L3MBTL1 inh – blocks human L3MBTL1; Q9Y468; AlphaScreen L3MBTL1–H3K9me1 peptide binding; Potency, µM (doses to about 57.1 µM), for the others: at the top dose activity, negative = inhibition, actives largely listed as inhibitors; hit rate 0.66% among 230,000; also: % is scaled to controls: 0 for no effect and ±100 for the full control effect; nearly all actives have a fitted effect of over 60% in size
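Displacement of a biotinylated histone H3(1-15) peptide monomethylated at Lys9 (75 nM) from L3MBTL1 (50 nM) was measured by AlphaScreen after a 30 min room-temperature compound incubation; cefsulodin titration served as intraplate control.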
JMJD2A Tudor inh – inhibitors of human JMJD2A Tudor domain; O75164; AlphaScreen JMJD2A-Tudor / H3K4me3 peptide binding; Potency, µM (series often up to 114 µM), for inactives: top-dose activity change, negative = inhibition, usual class: inhibitors; hit rate 4.4% among 390,000; AID 504339; also: % is scaled to controls: 0 for no effect and ±100 for the full control effect; nearly all actives have a fitted effect of over 50% in size
G9a block – inhibitors of human histone lysine methyltransferase G9a; Potency, µM (top dose mostly 102 µM), without a hit: at the top dose activity, negative = inhibition, usual class: inhibitors; hit rate 8.8% among 350,000; AID 504332; Q96KQ7; G9a H3K9 monomethylation, AlphaScreen, 2 h; also: % is scaled to controls: 0 for no effect and ±100 for the full control effect; nearly all actives have a fitted effect of over 75% in size
Target sequence (Q96KQ7 913-1193 limits assumed): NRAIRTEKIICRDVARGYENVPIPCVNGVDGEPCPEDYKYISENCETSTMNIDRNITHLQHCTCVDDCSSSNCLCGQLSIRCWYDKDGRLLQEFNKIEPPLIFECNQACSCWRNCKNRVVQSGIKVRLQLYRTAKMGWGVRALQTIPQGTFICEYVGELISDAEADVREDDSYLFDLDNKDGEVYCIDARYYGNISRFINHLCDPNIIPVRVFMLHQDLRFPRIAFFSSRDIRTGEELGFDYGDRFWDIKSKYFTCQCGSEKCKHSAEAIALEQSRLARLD
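G9a (20 nM) was preincubated 15 min with compound, then reacted 2 h at room temperature with 500 nM biotin-H3K9 peptide and 20 µM SAM. Monomethyl-H3K9 detected by AlphaScreen using anti-H3K9me1 antibody.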
BAZ2B block – inhibitors of human BAZ2B bromodomain. AlphaScreen BAZ2B-H3K14Ac peptide displacement. Q9UIF8. hit rate 4.4% among 360,000. Potency, µM (series often up to 114 µM), for inactives: at the top dose activity change, negative = inhibition, actives largely listed as inhibitors. AID 504333; also: % is scaled to controls: 0 for no effect and ±100 for the full control effect; nearly all actives have a fitted effect of over 60% in size
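AlphaScreen displacement of biotin-H3(5-23)K14Ac peptide (50 nM final) from BAZ2B (50 nM final) in PBS pH 7.4, 0.01% Tween-20; complex preformed 30 min RT, then compounds (top 110 uM) 30 min RT, beads 20 min dark.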
An asterisk follows results filed as active; ? = inconclusive; . = no result given; [ ] = another dose, or the depositor's remark. Calls follow the shape of the dose curve; as a rule, active = well fitted curve in the direction sought with a large enough effect; inconclusive = small, poorly fitted or top-dose-only effect, or another doubt; inactive = no such curve, though single readings can be large; an effect the other way counts as inactive or inconclusive. Potency is read from the fitted curve at half-maximal effect.

SMILES	HP1b binding inh	Sfp PPTase inh	L3MBTL1 inh	JMJD2A Tudor inh	G9a block	BAZ2B block
O=C(Nc1ccccc1F)c1ccc(Cn2nc(N3CCN(c4ccccc4)CC3)ccc2=O)o1	8%	.	.	50µM*	?	32µM*
COc1ccc(CC2(C)OC(c3ccc(C)c([N+](=O)[O-])c3)=NN2C(C)=O)cc1 (stereo not given)	71µM*	-20%	-26%	79µM*	?	-37%
Cc1ccc(NC(=S)Nc2ccccn2)c(C)c1	15%	-2%	-14%	-17%	?	-34%
COc1cccc(C2NC(=S)NC(C)=C2C(=O)c2ccccc2)c1OC (stereo not given)	43%	8%	-26%	-24%	22µM*	?
COc1ccc(NC(=S)NCC(O)c2ccccc2)c(OC)c1 (stereo not given)	17%	25%	0%	-24%	11%[59 µM]	-7%
COC(=O)c1sccc1NC(=O)CN(C)NS(=O)(=O)c1ccc([N+](=O)[O-])cc1	-1%	-15%	-2%	56µM*	-20%[59 µM]	-12%
Cc1ccc(Oc2coc3cc(OC(=O)c4cccs4)ccc3c2=O)cc1	28%	7%	10%	-4%	14%[59 µM]	-6%
COc1ccc(C2Nc3ccccc3C(=O)N2Cc2ccccc2)cc1COc1ccc(F)cc1 (stereo not given)	.	.	.	-11%	.	.
O=C(COC(=O)c1cc(Cl)ccc1O)NCCNC(=O)COC(=O)c1cc(Cl)ccc1O	9%	10%	.	-12%	40µM*	10%
CCOc1ccc2c(c1)c(=O)c(C(=O)c1ccc(CC)cc1)cn2CC(=O)Nc1ccccc1C	16%	.	.	-20%	3%[59 µM]	-36%
Cc1nc(-c2ccc(S(=O)(=O)Oc3ccccc3Cl)s2)cs1	70%	-4%	17%	68%	35%	24%
COC(=O)c1cc(S(=O)(=O)N2CCCCC2)c[nH]1	?	17%	.	45µM*	20%[59 µM]	-25%
CCCCC[n+]1ccn(-c2nc3ccccc3nc2[N-]S(=O)(=O)c2ccccc2)c1	16%	35µM*	10%	-3%	-34%	20µM*
Cc1ccc2[nH]c(=O)c(CN(CCc3ccccc3)Cc3nnnn3CC3CCCO3)cc2c1 (stereo not given)	18%	-14%	-12%	-20%	?	5%
Cc1ccc(CNC(=O)c2cc3c(=O)n(Cc4ccco4)ccc3nc2C)cc1	29%	.	.	-24%	?	-29%
CCCCN1C(=O)NC(c2cccc([N+](=O)[O-])c2)C(C(=O)OCC)=C1C (stereo not given)	61%	.	.	-17%	.	.
Cc1cccc(NC(=O)CN2C(=O)S/C(=C\c3cc(C)n(C)c3C)C2=O)c1	29%	56µM*	-9%	-17%	-7%[59 µM]	0%
COc1ccccc1-c1noc(CCC(=O)Nc2ccccc2Cl)n1	18%	10µM*	?	-22%	2.8µM*	38%
CC(C)Oc1ccc(CNS(=O)(=O)c2cnc(N)nc2)cc1	22%[57 µM]	.	.	-12%	12%[59 µM]	0%
CCC1(c2ccc(F)cc2)NC(=O)N(CC(=O)Nc2ccc(N3CCCCC3)cc2)C1=O (stereo not given)	-48%	.	-18%	45µM*	-6%[0.501 µM]	45µM*
CC1=NN(c2ccccc2)C(=O)/C1=C\C=C1/N(C)c2ccccc2C1(C)C	?	-18%	?	32µM*	11µM*	10µM*
COc1ccc(Cn2c(=O)c3ccccc3n3c(-c4ccc(C)cc4)nnc23)cc1	31%	.	.	-11%	-34%[59 µM]	-8%
CC1=NN(C(C#N)c2c(C)nn(Cc3ccccc3)c2C)C(C)(C)C1 (stereo not given)	29%	17%	3%	?	35µM*	-5%
CCN(CC)c1ccc(/C=N/N2C(C)CCCC2C)c(O)c1 (stereo not given)	-13%[57 µM]	2%	.	?	45µM*	45µM*
O=C(O)c1ccccc1C(=O)N1N=C2/C(=C/c3cccc([N+](=O)[O-])c3)CCCC2C1c1cccc([N+](=O)[O-])c1 (stereo not given)	-5%	-16%	-4%	?	50µM*	45µM*
[O-]/[N+](=C\c1ccncc1)c1ccc(Br)cc1	-10%	?	-6%	-31%	40µM*	?
COc1ccc(CCNCC(O)Cn2c3ccccc3c3ccccc32)cc1OC (stereo not given)	-6%	-2%	-4%	-35%	?	?
CCCCC1CN2CCc3c([nH]c4ccccc34)C2(C)C1 (stereo not given)	20%	7%	-1%	1%[57.1 µM]	79µM*	?

Screens as filed in PubChem.
